Ba CapD inh – blocks the Bacillus anthracis CapD enzyme | purified CapD enzyme, fluorescence intensity read-out; stronger effect = lower value | z-score (test concentration not listed) | 140,000 compounds, 0.23% hits; in the data active = z-score mostly below about -2.9, no sharp cut-off; inactive = mostly above about -1.9
AID504770 – E. coli YBA685 growth inhibition, screen for V. cholerae RctB inhibitors. E. coli YBA685 rctB-dependent plasmid, OD600 growth, 3 h; stronger effect = lower value. z-score (concentration not given with the values). 130,000 compounds, 0.27% hits. AID 504770; in the data active = z-score below about -2, passing the limit was not always enough
Hits are given with their value; i = inactive; nt = no result given. An excerpt weighted towards active compounds, which were near 0.34% of everything screened.

SMILES	Ba CapD inh	AID504770
O=C(COc1ccc(Cl)cc1Cl)NO	i	-5.4
CC(=O)Oc1ccccc1-n1c(C)nc(=O)c(-c2ccccc2)c1C	i	-4.55
CC1COC2=C(N3CCN(C)CC3)C(F)=CC3C(=O)C(C(=O)O)=CN1C23 (configuration not stated)	nt	-6.4
CC(C)(C)c1ccc(-c2cc3ncc(-c4ccccc4)c(N)n3n2)cc1	i	-2.3
COc1ccc(C2C(C(=O)N3CCOCC3)CCC(=O)N2c2ccc(OC)cc2)cc1 (configuration not stated)	-10	nt
O=C1c2c(c3ccccc3n2Cc2ccccc2)CCN1c1ccccc1	i	nt
O=C(O)CSCC(=O)Nc1ccc(-c2nc3ccccc3s2)cc1	i	i
CCCS(=O)(=O)c1c(S(=O)(=O)CCC)c2ccccn2c1C(=O)N/N=C/C=C/c1ccccc1	i	nt
O=c1c[n+]([O-])c2ccccc2n1OCc1ccccn1	i	i
O=C1Oc2ccccc2C2c3sc(=O)[nH]c3SC(c3ccccc3)C12 (configuration not stated)	nt	i
N#Cc1cccc(N2C(=O)C=CC2=O)c1	i	-2.8
COc1cc2nc(SCC(=O)NCc3ccco3)n3nc(CCn4nc(C)cc4C)nc3c2cc1OC	i	i
O=c1[nH]c(=S)c2c(n1N1CCOCC1)CCC2	-4.99	i
O=C1CSC(=S)N1c1cccc(O)c1	i	-3.1
O=C(O)c1cc(=O)c2cc(Br)ccc2o1	i	i
Nc1c(S(=O)(=O)c2ccc(Cl)cc2)cnc2cc(-c3ccccc3)nn12	i	nt
Cc1ccnc(Sc2ccc(NC(=O)c3ccc(C(C)(C)C)cc3)cc2)n1	i	nt
COCc1[nH]nc2c1C(c1ccc(OC(=O)N3CCOCC3)c(OC)c1)C(C#N)=C(N)O2 (configuration not stated)	i	nt
CCOC(=O)c1ccc(NC(=O)C2CC(=O)N(C)C(=Nc3cccc(F)c3)S2)cc1 (configuration not stated)	i	nt
O=C1/C(=C/c2cc([N+](=O)[O-])cc(Br)c2O)SC(=S)N1c1ccc([N+](=O)[O-])cc1	i	nt
N#Cc1cccc(NC(=S)NC(=O)c2cccs2)c1	i	i
CC(=O)Nc1ncnc2sc3c(c12)CCCC3	-8.83	i
COc1ccc(C2c3sc(=O)[nH]c3SC3C(=O)N(c4ccccc4)C(=O)C32)cc1 (configuration not stated)	i	i
COc1ccc(C2(C(=O)NCC3(c4ccccc4)CCCOC3)CCOCC2)cc1OC (configuration not stated)	i	nt
O=C(c1cccs1)N1CCSC1=S	-4.83	i
SMILES	Ba CapD inh	AID504770
O=[N+]([O-])C1=Cc2ccccc2OC1c1cccs1 (configuration not stated)	i	nt
O=C(O)c1cn(-c2ccc(F)cc2)c2cc(N3CCNCC3)c(F)cc2c1=O	nt	-3.55
O=c1ccc2cc3c([nH]c4ccc(Br)cc43)oc-2c1O	-7.81	i
COc1ccccc1-n1c(C)nc(=O)c(-c2ccccc2)c1C	i	i
CCCCC(CC)CN=C(N)NC(N)=NCCCCCCN=C(N)NC(N)=NCC(CC)CCCC (configuration not stated)	i	-5.1
O=[n+]1c(CO)c(CO)n([O-])c2ccccc21	i	-8.7
O=c1c(CN(c2cccc(C(F)(F)F)c2)S(=O)(=O)c2ccc(Cl)cc2)cc2cccc3c2n1CCC3	i	nt
CCOC(=O)c1ccc(-c2ccc(/C=C3\SC(=NC)N(C)C3=O)o2)cc1	i	nt
CN1CCN(c2cc(N(C)CCO)c([N+](=O)[O-])c3nonc23)CC1	-4.2	nt
CCSc1nsc(NC(=O)Nc2cccc(F)c2)n1	nt	-2.8
Cc1nnc2sc3c(n2c1=O)C(=O)N(c1ccc(I)cc1)C3=O	i	nt
Cc1oc(-c2ccccc2)nc1C(=O)Nc1ccccc1C(=O)NC1CC1	nt	i
CCOC(=O)C1=C(C(=O)OCC)SC(=C2C(=S)C(C)(C)N(C(=O)C(C)C)c3ccccc32)S1	i	nt
CCOC(=O)C1=C(N)n2c(s/c(=C\c3ccco3)c2=O)=C(C#N)C1c1ccco1 (configuration not stated)	i	nt
CC(=O)Nc1ccc(NC(=O)C(C)OC(=O)C23CC4CC(CC(C4)C2)C3)cc1 (configuration not stated)	i	i
O=C(O)c1cn(C2CCCCC2)c2ccccc2c1=O	i	nt
CCCCNC(=O)Cn1c(=S)[nH]c2c([nH]c3ccc(OC)cc32)c1=O	i	i
CC(=O)Nc1ccc([N+](=O)[O-])cc1	i	nt
COC(CNC(=S)Nc1ccccc1Cl)OC	i	i
CN(Cc1nc(-c2ccccc2)no1)C(=O)CCN1C(=O)c2ccccc2C1=O	i	i
CCOc1cc2c(cc1OCC)C1C(C(=O)N3CCCC3)c3ccccc3C(=O)N1CC2 (configuration not stated)	i	i
CC(C)c1ccccc1NC(=O)COc1ccccc1F	i	i
c1ccc2c(NCCCN3CCOCC3)c3c(nc2c1)CCC3	nt	i
O=C1S/C(=C\C=C\c2ccco2)C(=O)N1c1ccccc1	nt	i
N#CCc1ccc(OCc2ncc(C(F)(F)F)cc2Cl)cc1	i	i
SMILES	Ba CapD inh	AID504770
Nc1nc(NS(=O)(=O)c2ccccc2)ns1	i	-2.9
CCC(CC)NC(=O)COc1ccc(Cl)cc1Cl	i	i
COc1ccc(N2C(=O)CCC(C(=O)N3CCCCC3)C2c2ccc(OC)c(OC)c2)cc1 (configuration not stated)	i	nt
Cc1cc(C)c2c(-n3cccc3)n[nH]c2n1	i	i
O=S1(=O)CCC(NC(=S)SCc2ccccc2)C1 (configuration not stated)	i	-3.75
CCCNCc1nc(-c2cccc(C)c2)no1	i	i
CCn1cc(C(=O)O)c(=O)c2cc(Cl)ccc21	i	i
O=C(Nc1ccc(F)c(F)c1)c1sc2ccccc2c1Cl	i	i
N#Cc1cccc(NC(=O)Nc2cccs2)c1	i	-3.15
CC(C)NS(=O)(=O)c1ccc(N=Cc2c(O)n(C)c(=O)n(C)c2=O)cc1	nt	-3.7
Cc1csc(=O)n1CCN1C(=O)NC2(CCC(C)CC2)C1=O (configuration not stated)	nt	i
COc1cc(O)c(/C=N/NC(=O)c2ccc(C(F)(F)F)cc2)c(OC)c1	i	nt
COc1ccc([S+]2CCCCC2)cc1	-4.9	i
O=C(O)c1ccc(Cn2cccn2)cc1	nt	i
C=CCn1c(Cc2cccs2)nnc1SCC(=O)Nc1ccc(C)c(C)c1	i	i
N#Cc1ccc(/C=N/NC(=O)Cc2cn3ccsc3n2)cc1	nt	i
Cc1cc(=O)oc(C)c1C(=O)NCc1c(F)cc(F)cc1F	-5.93	i
O=C(NCc1ccc(S(=O)(=O)N2CCOCC2)s1)c1ccc(Cl)cc1	i	i
O=C(Nc1ccc(-c2cc3ccccc3oc2=O)cc1)c1ccc2c(c1)OCCO2	i	nt
Cc1cc(=O)oc(C)c1C(=O)NCCCN1CCN(c2ccc(F)cc2)CC1	i	i
c1ccc(-c2ccc(-c3ccccn3)nc2)nc1	i	-2.35
Cc1cccc2oc3cc(NC4CCCCC4)c4c(=O)c5ccccc5c(=O)c4c3[nH]c12	i	nt
CCC(C(=O)O)N1C(=O)/C(=C/c2ccccc2)SC1=S (configuration not stated)	i	i
O=C(COc1ccc(Br)cc1)OCC(=O)c1ccccc1	i	i
O=C(O)Cn1c(O)c(C=Nc2ccccc2)sc1=S	-7.4	nt
COc1ccc(/C=C2\N=C(c3ccc([N+](=O)[O-])cc3Cl)OC2=O)c(OC)c1OC	i	nt
O=C(Nc1c(C(=O)N2CCOCC2)oc2ccccc12)c1cccs1	-3.6	i
